Only some compounds are listed: those with a hit (about 3.7% of all), similar ones and a draw of the others.
PI5P4K alpha inh – PI5P4K alpha (human) kinase inhibition; PI5P4Kalpha enzyme, ADP-Glo luminescence, 60 min; stronger effect = lower value; P48426; 1.2% of 330,000 active; AID 652105; max response, %; active = max response of -50% or lower; inconclusive = between -30% and -50%; inactive = -30% or higher; note: value at the top dose of about 77 µM; % is set by controls: 0 for no effect and ±100 for the full control effect
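Single end-point luminescence (ADP-Glo) quantified ADP from PI5P4Kalpha turnover; ATP 5 microM final, 1 h at RT, 0.1% CHAPS and 0.28 mM EGTA in HEPES pH 7.4.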
WRN helicase inh – WRN helicase (human) inhibition. Q14191. WRN helicase unwinding, fluorescent forked duplex, kinetic. Potency, µM (top dose mostly 114 µM), for inactives: at the highest dose activity change, negative = inhibition, actives largely listed as inhibitors. 0.46% of 360,000 active; note: potency is the fitted concentration of half-maximal effect; % is set by controls: 0 for no effect and ±100 for the full control effect; nearly all actives have a fitted effect of over 55% in size
Target sequence (Q14191 whole entry, looked up): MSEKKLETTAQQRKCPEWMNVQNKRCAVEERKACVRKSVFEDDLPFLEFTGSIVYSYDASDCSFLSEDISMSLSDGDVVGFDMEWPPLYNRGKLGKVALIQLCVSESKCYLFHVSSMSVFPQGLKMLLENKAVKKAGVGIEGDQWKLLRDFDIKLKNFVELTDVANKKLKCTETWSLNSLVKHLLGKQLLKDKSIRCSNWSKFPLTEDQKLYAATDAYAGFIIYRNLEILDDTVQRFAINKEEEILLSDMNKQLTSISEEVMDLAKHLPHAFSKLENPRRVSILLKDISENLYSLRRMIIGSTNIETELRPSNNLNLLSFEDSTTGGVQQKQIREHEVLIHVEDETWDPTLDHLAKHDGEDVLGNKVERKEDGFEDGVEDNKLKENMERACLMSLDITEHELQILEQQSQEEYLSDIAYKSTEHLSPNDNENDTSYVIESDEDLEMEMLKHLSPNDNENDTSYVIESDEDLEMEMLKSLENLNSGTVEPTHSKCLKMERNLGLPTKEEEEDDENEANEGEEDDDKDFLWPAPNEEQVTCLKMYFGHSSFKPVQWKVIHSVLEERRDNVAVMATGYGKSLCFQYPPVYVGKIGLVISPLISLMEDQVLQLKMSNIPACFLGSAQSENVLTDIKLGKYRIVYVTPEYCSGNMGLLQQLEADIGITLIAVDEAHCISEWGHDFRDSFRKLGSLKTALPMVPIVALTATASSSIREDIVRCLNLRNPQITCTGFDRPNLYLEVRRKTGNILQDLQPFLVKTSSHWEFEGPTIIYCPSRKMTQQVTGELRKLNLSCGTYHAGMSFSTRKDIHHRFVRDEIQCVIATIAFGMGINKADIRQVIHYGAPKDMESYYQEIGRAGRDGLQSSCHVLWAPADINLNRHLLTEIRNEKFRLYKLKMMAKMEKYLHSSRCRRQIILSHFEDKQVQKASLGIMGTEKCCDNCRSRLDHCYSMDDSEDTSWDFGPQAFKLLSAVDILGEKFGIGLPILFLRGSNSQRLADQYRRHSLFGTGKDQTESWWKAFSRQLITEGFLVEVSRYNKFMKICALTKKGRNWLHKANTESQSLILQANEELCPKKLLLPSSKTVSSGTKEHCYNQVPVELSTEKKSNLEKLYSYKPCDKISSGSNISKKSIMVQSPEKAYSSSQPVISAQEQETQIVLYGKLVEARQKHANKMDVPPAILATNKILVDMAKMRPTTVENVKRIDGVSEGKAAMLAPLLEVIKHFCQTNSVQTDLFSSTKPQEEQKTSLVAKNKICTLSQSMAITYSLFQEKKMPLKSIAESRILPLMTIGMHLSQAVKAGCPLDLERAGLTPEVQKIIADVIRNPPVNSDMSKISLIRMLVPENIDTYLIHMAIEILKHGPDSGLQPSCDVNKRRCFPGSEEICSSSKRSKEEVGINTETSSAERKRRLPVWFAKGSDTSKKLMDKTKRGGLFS
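Primary qHTS, 1536-well format. 20 nM WRN + compound, 15 min RT; start with 100 nM forked fluorophore/quencher duplex, 2 mM ATP (final); kinetic read ex 525/em 598 nm.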
TCR act – activators of T cell receptors. primary human leukocytes, anti-CD3, IL-2 HTRF, 48 h. Potency, µM (highest dose often 9.22 µM), inactives show at the top dose activation of IL-2 secretion, most hits filed as activators. 330,000 tested, under 10 active. AID 504894; note: % of control where 0% means no effect
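HTRF read-out of IL-2 secretion: europium cryptate donor excited at 320nm, d2 acceptor emission at 665nm. Cells were primary human leukocytes incubated 48 hr with compounds and a-CD3 beads, supplying TCR signal only.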
PLK1 PBD inh – inhibitors of human PLK1 polo-box domain binding; 2.8% of 360,000 active; Plk1 PBD binding of FITC phosphopeptide, fluorescence polarization; Potency, µM, for the others: max response, negative = inhibition, usual class: inhibitors; P53350; note: potency is the fitted concentration of half-maximal effect; series mostly up to about 57 µM; % is set by controls: 0 for no effect and ±100 for the full control effect; nearly all actives have a fitted effect of over 65% in size
FEN1 inh – human FEN1 inhibition; P39748; Recombinant FEN1 flap cleavage, fluorescence, 15 min; Potency, µM (highest dose often 114 µM), for inactives: top-dose activity change, negative = inhibition, most hits filed as inhibitors; 0.35% of 390,000 active; AID 588795; note: potency is the fitted concentration of half-maximal effect; % is set by controls: 0 for no effect and ±100 for the full control effect; nearly all actives have a fitted effect of over 65% in size
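Enzyme 10 nM, 15 min RT preincubation with compound; start with substrate 50 nM final; reads at 0 and 15 min; qHTS titration, four-parameter Hill fit.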
VDR inhibitor – vitamin D3 receptor (human) inhibition; VDR-SRC2-3 peptide fluorescence polarization, 2 h; Potency, µM, without a hit: max response, negative = inhibition, actives largely listed as inhibitors; 0.93% of 400,000 active; AID 504847; note: potency is the fitted concentration of half-maximal effect; % is set by controls: 0 for no effect and ±100 for the full control effect
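Measured by FP: displacement of SRC2-3 coactivator peptide from VDR by library compounds, following a two-hour ambient incubation.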
The depositor's hits bear a star; [ ] = another dose, or the depositor's remark. Unless noted, calls come from the whole dose curve; as a rule, active = well fitted curve in the direction sought with a large enough effect; inconclusive = small, poorly fitted or top-dose-only effect, or another doubt; inactive = no such curve, though single readings can be large; an effect the other way counts as inactive or inconclusive.

How did Cc1ccc(S(=O)(=O)NCc2ccco2)cc1C(N)=O do in these assays?
PI5P4K alpha inh: -8; WRN helicase inh: -1%; TCR act: 3%; PLK1 PBD inh: 27µM*; FEN1 inh: 1%; VDR inhibitor: inconclusive

How did O=C(Nc1ccccc1)Nc1nccs1 do in these assays?
PI5P4K alpha inh: inconclusive; WRN helicase inh: 13%; TCR act: -5%; PLK1 PBD inh: -5%; FEN1 inh: 3%; VDR inhibitor: 16%

Results for CC1CN(c2ccc(Oc3ccccc3)cc2)c2nc3c(c(=O)[nH]c(=O)n3C)n2C1 (centres undefined) ?
PI5P4K alpha inh: -18; WRN helicase inh: 7%; TCR act: -2%; PLK1 PBD inh: 27µM*; FEN1 inh: 6%; VDR inhibitor: -27%

Results for O=C(Cc1ccc(Cl)cc1)NNC(=O)c1cnccn1 ?
PI5P4K alpha inh: -10; WRN helicase inh: 6%; TCR act: 7%[46.1 µM]; PLK1 PBD inh: 30µM*; FEN1 inh: 4%; VDR inhibitor: -18%

How did CCCCCC1CCNCC1 do in these assays?
FEN1 inh: -8%

How did Cn1nnnc1SCCNCc1cc(Br)ccc1OCc1ccccc1Cl do in these assays?
FEN1 inh: -20%; VDR inhibitor: -5%

How did Cc1cc(C)cc(NC(=O)c2ccc([N+](=O)[O-])o2)c1 do in these assays?
PI5P4K alpha inh: -7; WRN helicase inh: -3%; TCR act: -1%; PLK1 PBD inh: -24%; FEN1 inh: inconclusive; VDR inhibitor: 1%

Results for O=C(N/N=C1/CC2C=CCC12)c1ccco1 (centres undefined) ?
PI5P4K alpha inh: 1; WRN helicase inh: 6%; TCR act: 1%[46.1 µM]; PLK1 PBD inh: 30µM*; FEN1 inh: 9%; VDR inhibitor: inconclusive

Results for O=C(CSC1=Nc2ccccc2N=C(c2ccc(F)cc2)C1)NCc1ccccc1Cl ?
FEN1 inh: -2%; VDR inhibitor: 11%

What do the screens show for `c1ccc(CNc2ncncc2-c2ccc3c(c2)OCO3)cc1`?
VDR inhibitor: 28µM*

What do the screens show for `CC(C)C1N=C(c2ccc3c(c2)OCO3)CC(c2ccccc2O)N1` (centres undefined)?
PI5P4K alpha inh: 7; WRN helicase inh: -35%; TCR act: 2%; PLK1 PBD inh: -25%; FEN1 inh: -11%; VDR inhibitor: 79µM*

Results for COC(=O)c1ccc(C2NC(c3ccc4c(c3)OCO4)=CC(c3ccccc3O)N2)cc1 (centres undefined) ?
FEN1 inh: -7%; VDR inhibitor: inconclusive

Results for CCC(C)[C@H](NC(=O)NCCC1=CCCCC1)C(=O)OC (some centres undefined) ?
PI5P4K alpha inh: 1; WRN helicase inh: 6%; TCR act: 1%; PLK1 PBD inh: -11%; FEN1 inh: -8%; VDR inhibitor: -3%

How did CN1CCN(c2ccnc(N(C)CCCCCCN)n2)CC1 do in these assays?
FEN1 inh: 2%

Results for CCOC(=O)c1ccc(CC(=O)c2ccc(O)c(O)c2O)o1 ?
PI5P4K alpha inh: inconclusive; WRN helicase inh: inconclusive; TCR act: 0%; PLK1 PBD inh: inconclusive; FEN1 inh: 14µM*; VDR inhibitor: 17%

How did CCCCC/C=C\C/C=C\C/C=C\CCCCC(=O)NC(C)C(=O)O (centres undefined) do in these assays?
VDR inhibitor: -13%

Results for COc1ccc(CCNC(=O)c2ccc3nc(-c4ccco4)c(-c4ccco4)nc3c2)cc1OC ?
PI5P4K alpha inh: -55*; WRN helicase inh: 35µM*; TCR act: -3%; PLK1 PBD inh: 27µM*; FEN1 inh: inconclusive; VDR inhibitor: 79µM*

What do the screens show for `CN(Cc1c(C(=O)N/N=C/c2ccccc2)nnn1-c1nonc1N)C1CCCCC1`?
PI5P4K alpha inh: -7; WRN helicase inh: 3%; TCR act: -27%; PLK1 PBD inh: 30µM*; FEN1 inh: 1%; VDR inhibitor: inconclusive

How did CC(C)(C)c1ccc(Oc2ccc(NC(=O)CCC(=O)OCC(=O)c3ccccc3)cc2)cc1 do in these assays?
FEN1 inh: -9%; VDR inhibitor: -7%

How did CCN1CCN(CCCN(Cc2ccco2)C(=S)Nc2ccc(C)c(Cl)c2)CC1 do in these assays?
PI5P4K alpha inh: -1; WRN helicase inh: 6%; TCR act: 3%; PLK1 PBD inh: -16%; FEN1 inh: -4%; VDR inhibitor: -9%

Results for COc1ccccc1NC(=O)C(Cc1ccccc1)NS(=O)(=O)c1ccc2c(c1)c(=O)n(C)c(=O)n2C (centres undefined) ?
FEN1 inh: 9%; VDR inhibitor: 3%

Results for Cc1cc(OCc2cc(C(=O)N(C)CC3CCOCC3)no2)cc(C)c1Cl ?
PI5P4K alpha inh: -7; WRN helicase inh: 4%; TCR act: -3%; PLK1 PBD inh: 27µM*; FEN1 inh: -23%; VDR inhibitor: inconclusive

What do the screens show for `Cc1ccc(C2NC(=O)CCC2[N+](=O)[O-])cc1` (centres undefined)?
PI5P4K alpha inh: -13; WRN helicase inh: -1%[57.1 µM]; TCR act: 8%; PLK1 PBD inh: 19µM*; FEN1 inh: 2%; VDR inhibitor: inconclusive

What do the screens show for `Cc1sc(NC(=O)CCl)c(C(=O)c2ccccc2)c1C`?
WRN helicase inh: -31%[57.1 µM]; TCR act: 5%; PLK1 PBD inh: 27µM*; FEN1 inh: -11%; VDR inhibitor: inconclusive

Results for O=C(COc1ccc2c(c1)CCC2)NCc1cccc(Cl)c1 ?
PI5P4K alpha inh: 2; WRN helicase inh: -10%[57.1 µM]; TCR act: 1%[46.1 µM]; PLK1 PBD inh: 21%; FEN1 inh: -12%; VDR inhibitor: -6%

What do the screens show for `CCOC(=O)C1=C(CSc2nc3c(cc2C#N)CCC3)OC(N)=C(C#N)C1c1ccccc1` (centres undefined)?
WRN helicase inh: -21%; PLK1 PBD inh: 17µM*; FEN1 inh: inconclusive; VDR inhibitor: 9%

Results for COc1ccc(CN/C(C)=C(/C#N)C(N)=O)cc1OC ?
PI5P4K alpha inh: -7; WRN helicase inh: -2%; TCR act: -2%; PLK1 PBD inh: 27µM*; FEN1 inh: -4%; VDR inhibitor: inconclusive

High-throughput results from PubChem.
